Results filed as inconclusive are left out. A call without a number means that no potency is given here. Active and inactive are the calls of the source. Calls come from the whole dose curve; as a rule, active = well fitted activation curve with a large enough effect; inconclusive = small, poorly fitted or top-dose-only effect; inactive = flat fitted curve, though single readings scatter.
Assay: qHTS for Inhibitors of Cell Surface uPA Generation: FP59 Counterscreen for Cherry-picked Compounds
Settings: FP59 anthrax toxin cytotoxicity counterscreen, cells; series mostly up to 115 µM

Row | Compound | Potency
1 | O=C(NCCCn1cccn1)C1CCC(=O)N(Cc2ccccc2F)C1 (configuration not stated) | inactive
2 | COc1cc(NC(=O)COC(=O)c2cc(S(=O)(=O)N3CCCCC3)ccc2Cl)c(C)cc1[N+](=O)[O-] | inactive
3 | O=S(=O)(/N=C(/c1ccccc1)N1CCOCC1)c1ccc(F)cc1F | inactive
4 | Cc1c(C(=O)N2CCN(S(=O)(=O)c3cccs3)CC2)oc2ccc(F)cc12 | inactive
5 | CCN(C1CCS(=O)(=O)C1)S(=O)(=O)c1ccc2ccccc2c1 (configuration not stated) | inactive
6 | CC1CN(C(=O)CCC(=O)NCc2ccccc2)c2ccccc2S1 (configuration not stated) | inactive
7 | CSc1ccccc1OCc1cc(C(=O)NCCCn2nc(C)cc2C)no1 | inactive
8 | CC(C)CNC(=O)COC(=O)CCC(=O)c1cccs1 | inactive
9 | CCOC(=O)C(CC)n1cnc2c(nnn2-c2ccccc2)c1=O (configuration not stated) | inactive
10 | Cc1cc(=O)[nH]c2c(C)cc(S(=O)(=O)Nc3ccc(O)cc3)cc12 | inactive
11 | COc1cc(CCC(=O)OCC(=O)Nc2ccc(C)cc2Br)cc(OC)c1OC | inactive
12 | Cn1c(=O)n(CC(=O)O)c(=O)c2c1nc1n2CCCN1CCc1ccccc1 | inactive
13 | O=C(c1cc(COc2c(F)cccc2F)on1)N1CCc2ccccc2C1 | inactive
14 | O=C(NCCc1cn2ccsc2n1)c1cccs1 | inactive
15 | CCCN1CCN(C(=O)CCCn2c(C)c3cnn(-c4ccccc4)c(=O)c3c2C)CC1 | inactive
16 | COc1ccc2[nH]cc(S(=O)(=O)c3ccc(C(C)C)cc3)c(=O)c2c1 | inactive
17 | O=C(CSc1nnnn1-c1cccc(F)c1)Nc1nc2ccccc2s1 | inactive
18 | COc1ccc(C)cc1NC(=O)NNC(=O)C1CCC(C(C)(C)C)CC1 (configuration not stated) | inactive
19 | O=C1CCCc2ccccc2N1Cc1ccc(F)cc1 | inactive

Row | Compound | Potency
20 | CC(=O)Oc1ccc(OC(C)=O)c(SCCCCCCl)c1 | inactive
21 | OCCN(Cc1ccccc1)CC(O)COc1ccc2c(c1)OCO2 (configuration not stated) | inactive
22 | CC(=O)c1c(C)n(-c2ccccc2Br)c2ccc(O)cc12 | inactive
23 | Cc1nc(SCC(=O)NCCN2C(=O)CSC2=O)nc(C)c1C | inactive
24 | Cc1ccc(C(O)(COC(=O)C(C)C)COC(=O)C(C)C)c(O)c1 | inactive
25 | COc1ccc(N2CC(C(=O)Nc3nnc(SCCC4OCCO4)s3)CC2=O)cc1 (configuration not stated) | inactive
26 | O=[N+]([O-])c1ccccc1C=NNC(=S)NN=Cc1ccccc1[N+](=O)[O-] | inactive
27 | CCOC(=O)C1=C(C)N(Cc2ccccc2)C(=O)NC1c1ccc(OC)cc1 (configuration not stated) | inactive
28 | CCC(COC)NC(=O)CCc1nnc(Cc2c[nH]c3ccccc23)o1 (configuration not stated) | inactive
29 | COC(=O)[C@H](CC(C)C)N(Cc1ccccc1)S(=O)(=O)N(Cc1ccc(OC)cc1)[C@@H](CC(C)C)C(=O)OC | inactive
30 | COc1ccc(C2C(C(=O)c3ccc(C)o3)=C(O)C(=O)N2CC2CCCO2)cc1OC (configuration not stated) | inactive
31 | C[C@H](CO)N1C[C@H](C)[C@@H](CN(C)C(=O)Nc2ccccc2)Oc2c(NS(=O)(=O)c3ccccc3)cccc2C1=O | inactive
32 | COc1cccc(CC(=O)n2nc(N)c3cc4ccc(OC)cc4nc32)c1 | inactive
33 | COCc1cc(C)nc2sc(C(=O)Nc3nccs3)c(N)c12 | inactive
34 | C/C(=N\NC(=O)c1ccccc1)c1c(C)[nH]n(-c2ccccc2)c1=O | inactive
35 | Cc1c(NC(=S)Nc2ccc(Cl)cc2)c(=O)n(-c2ccccc2)n1C | inactive
36 | CS(=O)(=O)N1CCC(C(=O)Nc2ccccc2)CC1 | inactive
37 | C=CCc1cc(S(=O)(=O)c2ccc(O)c(CC=C)c2)ccc1O | inactive

Source: PubChem BioAssay AID720517 (National Center for Advancing Translational Sciences (NCATS), 2013)
